{"source": "PubChem BioAssay AID602393", "about": "(Broad Institute, 2012)", "note": "In all, about 350,000 compounds went through this assay and about 7,000 (2%) were called active. Rule as the data show it: active = activation above about 40%; inconclusive = no clear call, values can overlap the other calls; inactive = below that. Many of the other results were omitted from the sample, so actives are more common in it than they were.", "data": [{"experiment": "raisers of Bmi1 knock-in reporter signal – mouse ES cells, Bmi1 luciferase knock-in, single point, esBAF inhibitor project, primary screen (AID 602393);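 also: 0% = median of the plate's neutral control wells and 100% = double that signal; a rise in the Bmi1 reporter signal indicates esBAF inhibition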", "settings": "24 h, at 12.5 µM, stronger effect = higher value, 100% = twice the neutral-well signal", "values": [{"smiles": "CCN(CC)S(=O)(=O)c1ccc2nc(CSc3nnnn3-c3ccc(O)cc3)[nH]c2c1", "reporter increase": "1.1% (inactive)"}, {"smiles": "Cc1ccc(-c2cnc3c(c2)C(=O)N([C@H](C)CO)C[C@@H](C)[C@@H](CN(C)C(=O)CN(C)C)O3)cc1", "reporter increase": "-1.4% (inactive)"}, {"smiles": "C[C@@H]1CCCCO[C@H](CN(C)C(=O)NC2CCCCC2)[C@H](C)CN([C@@H](C)CO)C(=O)c2cc(NC(=O)Nc3ccc(F)cc3)ccc2O1", "reporter increase": "3.4% (inactive)"}, {"smiles": "C[C@@H]1CN([C@@H](C)CO)C(=O)Cc2cc(NC(=O)Nc3cccc4ccccc34)ccc2O[C@H]1CN(C)S(=O)(=O)c1ccc(Cl)cc1", "reporter increase": "-0.13% (inactive)"}, {"smiles": "Cn1c(CCN2CCCC2)nc2cc(NS(=O)(=O)c3ccccc3)ccc21", "reporter increase": "1.19% (inactive)"}, {"smiles": "CSc1ccccc1OCc1cc(C(=O)N2C[C@H]3CC[C@H]2C3)no1", "reporter increase": "87.7% (active)"}, {"smiles": "O=C(C[C@H]1CC[C@H](NC(=O)Nc2ccccc2F)[C@@H](CO)O1)NCc1ccccc1", "reporter increase": "0.158% (inactive)"}, {"smiles": "CCn1c(SCC(=O)c2ccc(Cl)s2)nnc1-c1cccs1", "reporter increase": "46% (active)"}, {"smiles": "Cc1csc2nc(COC(=O)c3cccc(N(C)C)c3)cc(=O)n12", "reporter increase": "82.1% (active)"}, {"smiles": "CCNC(=O)[C@@H]1[C@@H](CO)[C@@H]2Cn3c(ccc(C4=CCCC4)c3=O)[C@H]1N2Cc1ccccc1", "reporter increase": "-1.26% (inactive)"}, {"smiles": "COc1cccc(-c2noc(C3CCCN(C(=O)c4ccc(F)cc4)C3)n2)c1", "note": "(configuration not stated)", "reporter increase": "5.64% (inactive)"}, {"smiles": "C[C@@H]1CN([C@@H](C)CO)C(=O)c2cc(NS(=O)(=O)c3cn(C)cn3)ccc2O[C@@H](C)CCCCO[C@H]1CN(C)S(=O)(=O)c1cccs1", "reporter increase": "-0.192% (inactive)"}, {"smiles": "CCNC(=O)C[C@@H]1CC[C@H](NC(=O)NC2CCCCC2)[C@H](CO)O1", "reporter increase": "-1.71% (inactive)"}, {"smiles": "S=C(NCCC1=CCCCC1)Nc1ccccc1", "reporter increase": "51.5% (active)"}, {"smiles": "S=C(Nc1ccccc1)Nc1ccc2ccccc2c1", "reporter increase": "78.2% (active)"}, {"smiles": "COc1cccc(C(=O)Nc2ccc3c(c2)C(=O)N(C)C[C@@H](OC)[C@@H](C)CN(C)[C@@H](C)CO3)c1", "reporter increase": "1.2% (inactive)"}, {"smiles": "O=S(=O)(c1ccc(Cl)cc1)c1nc(-c2ccco2)oc1N1CCCCC1", "reporter increase": "-5.66% (inactive)"}, {"smiles": "CNC[C@H]1OCCCC[C@@H](C)Oc2ccc(NC(=O)c3ccccc3)cc2C(=O)N([C@@H](C)CO)C[C@H]1C", "reporter increase": "9.15% (inactive)"}, {"smiles": "CO[C@H]1CN(C)C(=O)c2cc(NS(=O)(=O)CC(F)(F)F)ccc2OC[C@@H](C)N(C(=O)c2ccc3c(c2)OCO3)C[C@@H]1C", "reporter increase": "2.12% (inactive)"}, {"smiles": "COc1cccc(OCc2cc(C(=O)N3CCN(C(=O)c4ccco4)CC3)no2)c1", "reporter increase": "70.2% (active)"}, {"smiles": "O=C(OCc1ccccc1F)c1ccc2c(c1)OCCO2", "reporter increase": "58.2% (active)"}, {"smiles": "CO[C@@H]1CN(C)C(=O)c2ccc(NS(=O)(=O)c3ccc(C)cc3)cc2OC[C@@H](C)N(Cc2nccs2)C[C@H]1C", "reporter increase": "-3.84% (inactive)"}, {"smiles": "CCC(=O)N(C)C[C@H]1Oc2cc(C#CC3CC3)ccc2S(=O)(=O)N([C@@H](C)CO)C[C@@H]1C", "reporter increase": "-1.51% (inactive)"}, {"smiles": "COC(=O)CSc1nc(C)c2ccc(OC)cc2n1", "reporter increase": "-3.51% (inactive)"}, {"smiles": "CCn1c(SCC(=O)Nc2nccs2)nnc1-c1ccncc1", "reporter increase": "-8.57% (inactive)"}, {"smiles": "COc1ccc(/C=C2\\CCc3ccccc3C2=O)c(OC)c1OC", "reporter increase": "35.7% (active)"}, {"smiles": "COc1ccc(NC2=CC(=S)NC(C)(C)C2)cc1", "reporter increase": "1.51% (inactive)"}, {"smiles": "CCCNC(=O)[C@@H]1[C@@H](CO)[C@@H]2Cn3c(ccc(-c4cccc(OC)c4)c3=O)[C@H]1N2C(=O)NCCC", "reporter increase": "1.23% (inactive)"}, {"smiles": "CCC(=O)N1C[C@@H](C)[C@H](OC)CN(C)C(=O)c2cc(NC(=O)c3cc(C)on3)ccc2OC[C@@H]1C", "reporter increase": "6.47% (inactive)"}, {"smiles": "COc1ccc(Nc2ccc3ccccc3c2)cc1", "reporter increase": "119% (active)"}, {"smiles": "O=C(OCCN1C(=O)c2ccccc2C1=O)Oc1ccccc1", "reporter increase": "-11.2% (inactive)"}, {"smiles": "O=c1c2ccccc2nnn1CSc1nnnn1-c1ccccc1", "reporter increase": "57.4% (active)"}, {"smiles": "Cc1noc(C)c1NC(=O)N[C@@H]1C=C[C@@H](CC(=O)Nc2ccccc2)O[C@H]1CO", "reporter increase": "1.58% (inactive)"}, {"smiles": "COc1ccccc1/C=C/C(=O)NC(=S)N1CCOCC1", "reporter increase": "44.4% (active)"}, {"smiles": "CCOC(=O)C1=C(c2ccccc2)O/C(=C(/C(=O)OC)C(F)(F)F)S1", "reporter increase": "-7.41% (inactive)"}, {"smiles": "CCC1C(=O)NCCN1C(=O)c1ccc2nc(Cc3ccc(OC)cc3)oc2c1", "note": "(configuration not stated)", "reporter increase": "0.998% (inactive)"}, {"smiles": "Cc1noc(C)c1S(=O)(=O)Nc1ccc2c(c1)C(=O)N([C@H](C)CO)C[C@@H](C)[C@@H](CN(C)C(=O)C1CCCCC1)OCCCC[C@@H](C)O2", "reporter increase": "5.24% (inactive)"}, {"smiles": "C/C(=C\\C(=O)c1cccnc1)Nc1ccc(C)c(C)c1", "reporter increase": "64.2% (active)"}, {"smiles": "CCCNC(=O)N(C)C[C@H]1Oc2ncc(C#C[C@@H](C)O)cc2C(=O)N([C@@H](C)CO)C[C@@H]1C", "reporter increase": "-6.34% (inactive)"}, {"smiles": "C[C@H]1CN([C@@H](C)CO)C(=O)Cc2cc(NC(=O)Nc3cccc4ccccc34)ccc2O[C@@H]1CN(C)C", "reporter increase": "-2.18% (inactive)"}, {"smiles": "CO[C@@H]1CC[C@H]2CCOc3c(C#N)cccc3C(=O)N(C)C[C@@H](OC)[C@H](C)C(=O)N(C)C[C@@H]1O2", "reporter increase": "-3.58% (inactive)"}, {"smiles": "C[C@H]1CN([C@@H](C)CO)C(=O)c2cccc(NS(=O)(=O)c3cccs3)c2O[C@H]1CN(C)C(=O)Nc1ccccc1", "reporter increase": "-1.97% (inactive)"}, {"smiles": "O=C(COC(=O)c1ccc2c(c1)OCCO2)NCc1ccccc1Cl", "reporter increase": "-1.54% (inactive)"}, {"smiles": "C[C@@H]1CN([C@H](C)CO)C(=O)CCCn2nncc2CO[C@@H]1CN(C)Cc1ccc2c(c1)OCCN2C", "reporter increase": "-3.86% (inactive)"}, {"smiles": "O=C(Nc1cccc(C(=O)O)c1)/C(=C\\c1ccccc1)NC(=O)c1ccc(Br)o1", "reporter increase": "-2.41% (inactive)"}, {"smiles": "O=C(NNC(=O)c1csc(-c2cccnc2)n1)Nc1ccc(Cl)cc1", "reporter increase": "0.726% (inactive)"}, {"smiles": "O=C(Nc1ccccc1C(=O)Nc1ccncc1)c1ccc([N+](=O)[O-])cc1", "reporter increase": "-2.66% (inactive)"}, {"smiles": "Cc1cc(-c2cccs2)nc(-n2cccc2)n1", "reporter increase": "17.4% (inactive)"}, {"smiles": "O=C(Nc1cccc(F)c1)NC1CCCCCCC1", "reporter increase": "59.1% (active)"}, {"smiles": "COc1cc(NC(=O)CN(C)S(=O)(=O)c2ccc3nc(C)sc3c2)cc(OC)c1", "reporter increase": "-1.66% (inactive)"}, {"smiles": "Cc1noc(C)c1NC(=O)N(C)C[C@@H]1Oc2ccc(NS(=O)(=O)c3ccc(Cl)cc3)cc2C(=O)N([C@@H](C)CO)C[C@H]1C", "reporter increase": "-6.44% (inactive)"}, {"smiles": "O=C(C[C@@H]1C[C@@H]2c3cc(NS(=O)(=O)c4ccc(F)cc4)ccc3O[C@@H]2[C@H](CO)O1)N1CCCCC1", "reporter increase": "-3.2% (inactive)"}, {"smiles": "O=C(c1cc(COc2ccc(F)cc2F)on1)N1CCOCC1", "reporter increase": "61.9% (active)"}, {"smiles": "Cc1noc(C)c1NC(=O)Nc1ccc2c(c1)C(=O)N([C@H](C)CO)C[C@H](C)[C@H](CN(C)S(=O)(=O)c1cccs1)O2", "reporter increase": "1.55% (inactive)"}, {"smiles": "C[C@@H]1CN([C@H](C)CO)C(=O)c2c(c3ccccc3n2C)-c2ccccc2CO[C@@H]1CN(C)C(=O)Nc1ccccc1", "reporter increase": "2.44% (inactive)"}, {"smiles": "Cc1ccc(C)c(NC(=O)c2ccc(OC(=O)c3ccco3)cc2)c1", "reporter increase": "5.84% (inactive)"}, {"smiles": "C[C@H]1CN([C@@H](C)CO)C(=O)c2cc(C#CC(C)(C)O)cnc2O[C@H]1CN(C)C(=O)CC1CC1", "reporter increase": "2.32% (inactive)"}, {"smiles": "O=C(C[C@H]1C=C[C@@H](NC(=O)c2cnccn2)[C@H](CO)O1)NCc1ccccc1F", "reporter increase": "-1.5% (inactive)"}, {"smiles": "O=C(CN1CCSCC1)N/N=C/c1ccc(F)cc1", "reporter increase": "5% (inactive)"}, {"smiles": "C[C@H]1CN([C@@H](C)CO)C(=O)c2cc(C3=CCCCC3)cnc2O[C@H]1CN(C)Cc1ccncc1", "reporter increase": "-11.9% (inactive)"}, {"smiles": "N/C(=N\\OC(=O)/C=C/c1ccccc1)c1ccc(Br)cc1", "reporter increase": "23.9% (active)"}, {"smiles": "C[C@@H]1CN([C@H](C)CO)C(=O)c2cc(NC(=O)c3ccncc3)ccc2O[C@H]1CN(C)C(=O)Nc1ccc(C(F)(F)F)cc1", "reporter increase": "8.53% (inactive)"}, {"smiles": "Cc1ccsc1/C=C1\\SC(N2CCOCC2)=NC1=O", "reporter increase": "57.3% (active)"}, {"smiles": "CO[C@H]1CN(C)C(=O)c2ccc(NC(=O)c3cccc(Oc4ccccc4)c3)cc2OC[C@@H](C)NC[C@H]1C", "reporter increase": "-1.39% (inactive)"}, {"smiles": "C=CCNC(=O)c1ccc2c3n(nc2c1)-c1ccc(C)cc1CO3", "reporter increase": "56.5% (active)"}, {"smiles": "Nc1cc(N)nc(SCc2ccc(Cl)cc2)n1", "reporter increase": "33.3% (inactive)"}, {"smiles": "Cc1cccc(-c2nc3ccc(C(=O)NCCN4CCN(C)CC4)cc3nc2-c2cccc(C)c2)c1", "reporter increase": "-7.08% (inactive)"}, {"smiles": "CC(=O)Nc1ccc(NC(=O)CN2CCCC(C)C2)c(Cl)c1", "note": "(configuration not stated)", "reporter increase": "49.7% (active)"}, {"smiles": "COCC(=O)N1C[C@H](C)[C@@H](OC)CN(C)C(=O)c2cc(NC(=O)c3ccc(OC)cc3)ccc2OC[C@H]1C", "reporter increase": "-1.57% (inactive)"}, {"smiles": "Cc1c(NC(=O)c2c([N+](=O)[O-])cnn2C)c(=O)n(-c2ccccc2)n1C", "reporter increase": "-3.74% (inactive)"}, {"smiles": "COc1ccc(C2CC(c3ccccc3)=NN2C(=O)CSc2nccc(=O)[nH]2)cc1", "note": "(configuration not stated)", "reporter increase": "11.5% (inactive)"}, {"smiles": "C/C=C/c1ccc2c(c1)O[C@H](CN(C)C(=O)CN(C)C)[C@H](C)CN([C@@H](C)CO)S2(=O)=O", "reporter increase": "0.684% (inactive)"}, {"smiles": "C[C@H](CO)N1C[C@H](C)[C@@H](CN(C)C(=O)c2ccncc2)Oc2cc(C3=CCCCC3)ccc2S1(=O)=O", "reporter increase": "2.87% (inactive)"}, {"smiles": "CCCNC(=O)[C@H]1[C@H](CO)[C@H]2Cn3c(ccc(C4=CCCC4)c3=O)[C@H]2N1C(=O)CC1CC1", "reporter increase": "-1.14% (inactive)"}, {"smiles": "O=C(CN1CCCCCC1)Nc1ccc(Cl)cc1F", "reporter increase": "-12.4% (inactive)"}, {"smiles": "COc1ccccc1NC(=O)N(C)C[C@@H]1Oc2ncc(Br)cc2C(=O)N([C@@H](C)CO)C[C@@H]1C", "reporter increase": "-5.49% (inactive)"}, {"smiles": "C[C@@H]1CCCCO[C@H](CN(C)C(=O)NC2CCCCC2)[C@H](C)CN([C@H](C)CO)C(=O)c2cc(NC(=O)Nc3ccc(F)cc3)ccc2O1", "reporter increase": "4.59% (inactive)"}, {"smiles": "COc1cccc(OC)c1OCCN1CCN(C(=O)c2ccco2)CC1", "reporter increase": "-3.54% (inactive)"}, {"smiles": "Cc1cccc(C)c1NC(=O)COC(=O)c1ccccc1O", "reporter increase": "0.59% (inactive)"}, {"smiles": "O=C(C[C@H]1CC[C@H](NC(=O)c2ccc3c(c2)OCO3)[C@H](CO)O1)NCc1ccc(Oc2ccccc2)cc1", "reporter increase": "-8.21% (inactive)"}, {"smiles": "C[C@@H]1CN([C@H](C)CO)C(=O)CCCn2cc(nn2)CO[C@@H]1CN(C)C(=O)c1ccc2ccn(C)c2c1", "reporter increase": "-1.71% (inactive)"}, {"smiles": "COc1ccc(NC(=O)Nc2ccc3c(c2)[C@H]2C[C@H](CC(=O)NC4CCCC4)O[C@H](CO)[C@H]2O3)cc1", "reporter increase": "2.4% (inactive)"}]}]}
